From PubChem BioAssay (EPA / NIEHS)
The source made the active and inactive calls. Rule for the calls: active = hit-call score of the fitted dose curve at least 0.9, where 1 is the maximum; inactive = score below 0.9.

Experiments:
Conditions in all cases: mRNA level, 48 h; actives raise or lower the signal
[1] = read-out: adenosine kinase (ADK) gene, ADK (gene 132); assay: LTEA_HepaRG_ADK: Life Technologies and Expression Analysis (LTEA) Assay for adenosine kinase (ADK) gene using HepaRG (AID 2283471)
In short: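 ADK expression quantified by qRT-PCR, normalised to three housekeeping genes, after 48 h exposure of HepaRG cells to eight concentrations (top 100 uM, half-log steps, duplicate, 0.5% DMSO). Up- or down-regulation fitted relative to vehicle.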

[2] = read-out: Alpha-fetoprotein (AFP) gene, AFP (gene 174); assay: LTEA_HepaRG_AFP: Life Technologies and Expression Analysis (LTEA) Assay for Alpha-fetoprotein (AFP) gene using HepaRG (AID 2283472)
In short: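 HepaRG, single lot; 48 h post-plating -> serum-free induction medium; cpd 8-pt, 100 uM top, half-log, 0.5% DMSO, duplicate, 48 h. RNA -> qRT-PCR AFP, norm ACTB/GAPDH/POLR2A. Bidirectional fit vs DMSO.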

BCL2L11 (gene 10018) = assay: LTEA_HepaRG_BCL2L11: Life Technologies and Expression Analysis (LTEA) Assay for Bcl-2 (BCL2L11) gene using HepaRG (AID 2283473)
In short: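 Differentiated human HepaRG cells in serum-free induction medium were exposed in duplicate for 48 h to eight concentrations (top 100 uM, half-log steps, 0.5% DMSO). BCL2L11 mRNA was quantified by TaqMan qRT-PCR, normalized to ACTB/GAPDH/POLR2A, bidirectional fit versus DMSO.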

[3] = read-out: Apolipoprotein A-V (APOA5) gene, APOA5 (gene 116519); assay: LTEA_HepaRG_APOA5: Life Technologies and Expression Analysis (LTEA) Assay for Apolipoprotein A-V (APOA5) gene using HepaRG (AID 2283474)
In short: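 Differentiated human HepaRG cells were exposed in duplicate for 48 h to eight half-log concentrations from 100 uM in 0.5% DMSO. APOA5 mRNA was quantified by TaqMan qRT-PCR, normalized to ACTB, GAPDH and POLR2A, and fitted bidirectionally against DMSO.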

[4] = read-out: Apoptosis regulator Bcl-2 (Homo sapiens) (UniProt P10415); assay: LTEA_HepaRG_BCL2: Life Technologies and Expression Analysis (LTEA) Assay for Bcl-2 gene using HepaRG (AID 2283475)
In short: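 HepaRG, plated 48 h then switched to serum-free induction medium; dosed 48 h, 8 conc. (max 100 uM, half-log steps), duplicate, 0.5% DMSO. Lysis in RLT, RNA isolated, TaqMan qRT-PCR for BCL2; ACTB/GAPDH/POLR2A normalisation; bidirectional fit vs DMSO.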

[5] = read-out: Bcl-2 (BID) gene, BID (gene 637); assay: LTEA_HepaRG_BID: Life Technologies and Expression Analysis (LTEA) Assay for Bcl-2 (BID) gene using HepaRG (AID 2283476)
In short: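 Transcript levels of BID, measured by qRT-PCR and normalized to three housekeeping genes, were fitted bidirectionally against DMSO controls. Cells were HepaRG, dosed 48 h at up to 100 uM.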

Caspase-3 (Homo sapiens) = Caspase-3 (Homo sapiens) (UniProt P42574); assay: LTEA_HepaRG_CASP3: Life Technologies and Expression Analysis (LTEA) Assay for cysteine-aspartic acid protease (CASP3) using HepaRG (AID 2283477)
In short: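 Differentiated human HepaRG cells in serum-free induction medium were exposed 48 h to 8-point half-log concentrations from 100 uM (0.5% DMSO vehicle). CASP3 mRNA was measured by qRT-PCR, normalised to ACTB, GAPDH and POLR2A, with bidirectional fitting against DMSO.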

[6] = read-out: Cytochrome P450 (CYP24A1), CYP24A1 (gene 1591); assay: LTEA_HepaRG_CYP24A1: Life Technologies and Expression Analysis (LTEA) Assay for Cytochrome P450 (CYP24A1) using HepaRG (AID 2283478)
In short: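 Differentiated HepaRG cells, pre-cultured 48 h, were exposed in duplicate for 48 h in serum-free induction medium to 8 half-log concentrations (top 100 uM, 0.5% DMSO). CYP24A1 mRNA was quantified by TaqMan qRT-PCR, normalized to ACTB/GAPDH/POLR2A, fitted bidirectionally versus DMSO.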

[7] = read-out: Cytochrome P450 (CYP1A2), CYP1A2 (gene 1544); assay: LTEA_HepaRG_CYP1A2: Life Technologies and Expression Analysis (LTEA) Assay for Cytochrome P450 (CYP1A2) using HepaRG (AID 2283479)
In short: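 Differentiated human HepaRG cells in serum-free induction medium were exposed in duplicate for 48 h to 8-point half-log concentrations up to 100 uM in 0.5% DMSO. CYP1A2 mRNA measured by qRT-PCR, normalized to ACTB, GAPDH, POLR2A; bidirectional fit vs DMSO.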

[8] = read-out: cysteine-aspartic acid protease (CASP8), CASP8 (gene 841); assay: LTEA_HepaRG_CASP8: Life Technologies and Expression Analysis (LTEA) Assay for cysteine-aspartic acid protease (CASP8) using HepaRG (AID 2283480)
In short: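 HepaRG, 48 h exposure, duplicate wells; 8 conc, half-log from 100 uM, 0.5% DMSO. Serum-free induction medium. CASP8 mRNA by TaqMan qRT-PCR, norm. ACTB/GAPDH/POLR2A; gain/loss fitted vs DMSO.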

[9] = read-out: Cytochrome P450 (CYP2B6), CYP2B6 (gene 1555); assay: LTEA_HepaRG_CYP2B6: Life Technologies and Expression Analysis (LTEA) Assay for Cytochrome P450 (CYP2B6) using HepaRG (AID 2283481)
In short: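 Differentiated HepaRG cells, serum-free induction medium, exposed 48 h in duplicate to 8-point half-log concentrations from 100 uM in 0.5% DMSO. CYP2B6 mRNA by qRT-PCR, normalized to ACTB, GAPDH, POLR2A; bidirectional fit versus DMSO.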

[10] = read-out: Cytochrome P450 2C19 (Homo sapiens) (UniProt P33261); assay: LTEA_HepaRG_CYP2C19: Life Technologies and Expression Analysis (LTEA) Assay for CYP2C19 using HepaRG (AID 2283482)
In short: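 Differentiated human HepaRG cells were exposed for 48 h in serum-free induction medium to 8 concentrations (top 100 uM, half-log steps, 0.5% DMSO). CYP2C19 mRNA was measured by qRT-PCR, normalized to ACTB/GAPDH/POLR2A, and fitted bidirectionally against DMSO.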

CYP2C8 (gene 1558) = assay: LTEA_HepaRG_CYP2C8: Life Technologies and Expression Analysis (LTEA) Assay for CYP2C8 using HepaRG (AID 2283483)
In short: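 CYP2C8 mRNA induction or loss, by qRT-PCR normalized to ACTB/GAPDH/POLR2A, is read in HepaRG cells after 48 h treatment. Concentrations run from 100 uM down in half-log dilutions, with 0.5% DMSO as vehicle and baseline.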

CYP2C9 (gene 1559) = assay: LTEA_HepaRG_CYP2C9: Life Technologies and Expression Analysis (LTEA) Assay for CYP2C9 using HepaRG (AID 2283484)
In short: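 Cells plated 48 h, switched to serum-free induction medium, then treated in duplicate for 48 h at eight concentrations (max 100 uM, 0.5% DMSO). RNA then analysed by qRT-PCR for CYP2C9; curves fitted in both directions relative to DMSO.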

CYP2E1 (gene 1571) = assay: LTEA_HepaRG_CYP2E1: Life Technologies and Expression Analysis (LTEA) Assay for CYP2E1 using HepaRG (AID 2283485)
In short: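 Human liver line HepaRG, plated 48 h, then serum-free induction medium + chemical x 48 h; 8-pt CRC from 100 uM, half-log, 0.5% DMSO, n=2. Readout: CYP2E1 mRNA qRT-PCR vs ACTB/GAPDH/POLR2A; bidirectional fit vs DMSO.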

CYP4A11 (gene 1579) = assay: LTEA_HepaRG_CYP4A11: Life Technologies and Expression Analysis (LTEA) Assay for CYP4A11 using HepaRG (AID 2283486)
In short: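 Differentiated HepaRG cells, serum-free induction medium, exposed 48 h in duplicate to 8-point half-log series from 100 uM in 0.5% DMSO. CYP4A11 mRNA measured by qRT-PCR, normalized to ACTB, GAPDH, POLR2A; bidirectional fit versus DMSO.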

[11] = read-out: Cytochrome P450 3A4 (Homo sapiens) (UniProt P08684); assay: LTEA_HepaRG_CYP3A4: Life Technologies and Expression Analysis (LTEA) Assay for CYP3A4 using HepaRG (AID 2283487)
In short: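 Differentiated HepaRG cells, plated 48 h, then dosed 48 h in serum-free induction medium with 0.5% DMSO, 8 half-log concentrations up to 100 uM, duplicate. CYP3A4 mRNA by qRT-PCR, normalized to ACTB/GAPDH/POLR2A; bidirectional fit versus DMSO.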

[12] = read-out: DNA damage-inducible transcript 3 (DDIT3), DDIT3 (gene 1649); assay: LTEA_HepaRG_DDIT3: Life Technologies and Expression Analysis (LTEA) Assay for DNA damage-inducible transcript 3 (DDIT3) using HepaRG (AID 2283488)
In short: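 HepaRG plated 48 h, switched to serum-free induction medium, dosed 48 h (100 uM top, half-log, 8 pts, 0.5% DMSO, n=2); RNA isolated; DDIT3 by qRT-PCR; bidirectional curve fit vs DMSO.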

[13] = read-out: Pro-epidermal growth factor (Homo sapiens) (UniProt P01133); assay: LTEA_HepaRG_EGF: Life Technologies and Expression Analysis (LTEA) Assay for Epidermal growth factor (EGF) using HepaRG (AID 2283489)
In short: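 Differentiated human HepaRG cells, plated 48 h then switched to serum-free induction medium, were exposed for 48 h to test chemicals (8-point half-log series, top 100 uM, 0.5% DMSO). EGF mRNA was quantified by qRT-PCR, normalized to ACTB, GAPDH, POLR2A.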

[14] = read-out: Early growth response protein 1 (EGR1) transcription factor, EGR1 (gene 1958); assay: LTEA_HepaRG_EGR1: Life Technologies and Expression Analysis (LTEA) Assay for Early growth response protein 1 (EGR1) transcription factor using HepaRG (AID 2283490)
In short: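 Read-out is EGR1 mRNA level by qRT-PCR, normalized to three housekeeping genes and analysed for gain or loss of signal against 0.5% DMSO. Source cells: human HepaRG, treated 48 h at up to 100 uM in half-log dilutions.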

Measured: AC50

Sequence of Apoptosis regulator Bcl-2 (Homo sapiens) (P10415 whole entry, looked up): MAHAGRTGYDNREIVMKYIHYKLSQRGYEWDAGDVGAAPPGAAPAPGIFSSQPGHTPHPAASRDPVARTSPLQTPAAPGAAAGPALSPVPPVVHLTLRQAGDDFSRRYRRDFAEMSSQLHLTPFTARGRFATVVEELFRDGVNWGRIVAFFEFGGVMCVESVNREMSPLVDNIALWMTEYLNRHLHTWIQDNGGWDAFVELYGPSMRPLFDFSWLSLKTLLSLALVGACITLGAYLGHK
Sequence of Cytochrome P450 2C19 (Homo sapiens) (P33261 whole entry, looked up): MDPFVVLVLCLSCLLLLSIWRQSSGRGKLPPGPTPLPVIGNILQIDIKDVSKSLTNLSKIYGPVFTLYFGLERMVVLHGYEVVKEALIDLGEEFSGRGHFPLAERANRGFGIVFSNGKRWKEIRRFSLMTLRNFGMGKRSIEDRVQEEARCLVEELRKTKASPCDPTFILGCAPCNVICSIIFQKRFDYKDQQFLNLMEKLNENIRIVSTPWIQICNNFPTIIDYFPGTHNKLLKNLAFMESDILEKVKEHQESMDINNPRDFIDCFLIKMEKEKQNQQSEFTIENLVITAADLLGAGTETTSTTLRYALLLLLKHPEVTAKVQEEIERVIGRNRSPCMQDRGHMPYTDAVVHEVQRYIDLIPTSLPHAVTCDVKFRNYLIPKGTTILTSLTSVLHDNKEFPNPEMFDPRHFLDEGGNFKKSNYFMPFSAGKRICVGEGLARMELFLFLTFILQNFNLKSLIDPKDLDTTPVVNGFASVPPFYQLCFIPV
Sequence of Cytochrome P450 3A4 (Homo sapiens) (P08684 whole entry, looked up): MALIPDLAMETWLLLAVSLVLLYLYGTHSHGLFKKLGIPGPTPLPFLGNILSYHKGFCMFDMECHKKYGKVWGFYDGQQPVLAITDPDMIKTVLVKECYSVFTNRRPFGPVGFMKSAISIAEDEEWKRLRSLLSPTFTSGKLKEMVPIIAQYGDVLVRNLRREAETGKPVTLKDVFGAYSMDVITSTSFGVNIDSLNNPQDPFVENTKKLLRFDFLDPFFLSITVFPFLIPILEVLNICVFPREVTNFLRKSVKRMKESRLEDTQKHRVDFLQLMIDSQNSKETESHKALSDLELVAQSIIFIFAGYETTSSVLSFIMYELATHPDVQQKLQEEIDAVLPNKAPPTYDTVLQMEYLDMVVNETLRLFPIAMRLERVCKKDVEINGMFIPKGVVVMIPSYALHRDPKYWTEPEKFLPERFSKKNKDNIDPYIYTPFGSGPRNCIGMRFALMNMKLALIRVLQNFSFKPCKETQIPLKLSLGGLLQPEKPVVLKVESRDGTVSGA
Sequence of Caspase-3 (Homo sapiens) (P42574 whole entry, looked up): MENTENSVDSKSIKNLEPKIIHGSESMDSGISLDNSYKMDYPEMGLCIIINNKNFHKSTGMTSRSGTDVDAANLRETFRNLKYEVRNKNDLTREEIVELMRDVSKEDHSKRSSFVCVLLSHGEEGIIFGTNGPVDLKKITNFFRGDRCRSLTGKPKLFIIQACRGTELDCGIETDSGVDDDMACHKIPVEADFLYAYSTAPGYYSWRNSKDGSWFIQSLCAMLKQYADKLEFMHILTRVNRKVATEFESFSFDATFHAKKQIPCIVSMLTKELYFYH

Cc1cc(C)nc(Nc2ccccc2)n1
active: [7] 88.8 µM | [9] 6.39 µM | CYP4A11 (gene 1579) 50 µM
inactive: all other assays above

CC1(C)CON(Cc2ccccc2Cl)C1=O
active: [9] 2.45 µM | [10] 6.15 µM | CYP2C8 (gene 1558) 12.8 µM | CYP2E1 (gene 1571) 31.4 µM | [11] 5.64 µM
inactive: all other assays above

CC(C)N1C(=O)N(c2ccccc2)CSC1=NC(C)(C)C
active: [2] 64.4 µM | [3] 81.8 µM | [4] 78.7 µM | [7] 50 µM | [9] 89.3 µM | [10] 11.4 µM | CYP2C8 (gene 1558) 84.2 µM | CYP2C9 (gene 1559) 83.3 µM | CYP2E1 (gene 1571) 63.5 µM | CYP4A11 (gene 1579) 67.6 µM | [11] 12 µM | [12] 73.8 µM
inactive: [1] | BCL2L11 (gene 10018) | [5] | Caspase-3 (Homo sapiens) | [6] | [8] | [13] | [14]

COC(=O)NC(=S)Nc1ccccc1NC(=S)NC(=O)OC
active: [7] 39 µM | [9] 9.55 µM | [10] 13.7 µM | CYP2E1 (gene 1571) 26.8 µM | [11] 6.29 µM
inactive: all other assays above

CCOP(=O)(OCC)Oc1nc(Cl)c(Cl)cc1Cl
active: [2] 75.9 µM | BCL2L11 (gene 10018) 76.6 µM | [3] 83.8 µM | [4] 68.4 µM | [9] 83.6 µM | [10] 80.7 µM | CYP2C8 (gene 1558) 84.5 µM | CYP2C9 (gene 1559) 93 µM | CYP2E1 (gene 1571) 76 µM | CYP4A11 (gene 1579) 77.4 µM | [11] 49.8 µM | [14] 83.4 µM
inactive: [1] | [5] | Caspase-3 (Homo sapiens) | [6] | [7] | [8] | [12] | [13]

CSC(=O)c1c(C(F)F)nc(C(F)(F)F)c(C(=O)SC)c1CC(C)C
active: [2] 49.8 µM | [4] 49.8 µM | [9] 11.8 µM | [10] 12.2 µM | CYP2C8 (gene 1558) 11.5 µM | CYP2C9 (gene 1559) 87 µM | CYP2E1 (gene 1571) 53.7 µM | CYP4A11 (gene 1579) 87.3 µM | [11] 2.51 µM
inactive: all other assays above

Clc1cccc(C(Cl)(Cl)Cl)n1
active: [9] 2.9 µM
inactive: all other assays above

COP(=S)(OC)Oc1ccc([N+](=O)[O-])c(C)c1
active: [6] 0.00316 µM | [7] 50 µM | [9] 4.75 µM
inactive: all other assays above

CCCN(CC)CC1COC2(CCC(C(C)(C)C)CC2)O1 (stereo not given)
active: [9] 50 µM
inactive: all other assays above

Nc1c(Cl)c(F)nc(OCC(=O)O)c1Cl
inactive: all assays above

CCN(CC)c1nc(C)cc(OP(=S)(OC)OC)n1
active: [7] 38 µM | [9] 2.79 µM | [10] 12.1 µM | CYP2E1 (gene 1571) 37.4 µM | [11] 10.9 µM
inactive: all other assays above

Cc1cnc(C2=NC(C)(C(C)C)C(=O)N2)c(C(=O)O)c1 (stereo not given)
inactive: all assays above
